Source: PubChem BioAssay
Active and inactive are the calls of the source.

Legend:
[1] = tested on: Plasmodium falciparum Sir2 (PF13_0152, Sir2A); experiment: pfSir2 binders on small-molecule microarrays, primary screen, biochemical, small-molecule microarray, 635 nm fluorescence (AID 1098); settings: small-molecule microarray binding, fluorescence 635 nm; higher = more signal;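 also: score merges spot fluorescence intensity with its signal-to-noise ratio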
[2] = small-molecule microarray binders of probe aDKK1, primary screen, biochemical, biotinylated probe, 635/667 nm fluorescence (AID 1099); settings: higher = more signal;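 also: score merges 667nm spot fluorescence with signal to noise across triplicate slides; reference of the scale not given here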
[3] = small-molecule microarray binders of probe aCHRDL2, primary screen, biochemical, biotinylated probe, 635/667 nm fluorescence (AID 1100); settings: higher = more signal
[4] = splicing luciferase reporter signal modulators, primary screen, spliceosome inhibition project, cell-based, HEK293, splice +/- reporter (AID 1101); settings: luminescence, 24 h, higher = more signal, called active from +8 up or from −8 down;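 also: HEK293 cells carrying a splicing-competent luciferase reporter gene; test concentration not given here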
[5] = molecular target: Fibroblast growth factor 10 (Homo sapiens) (UniProt O15520); experiment: FGF10 binders on small-molecule microarrays, primary screen, biochemical, small-molecule microarray, 635 nm fluorescence (AID 1102); settings: FGF10 binding, fluorescence 635 nm, higher = more signal
Fibroblast growth factor 10 (Homo sapiens), sequence (O15520 whole entry, looked up): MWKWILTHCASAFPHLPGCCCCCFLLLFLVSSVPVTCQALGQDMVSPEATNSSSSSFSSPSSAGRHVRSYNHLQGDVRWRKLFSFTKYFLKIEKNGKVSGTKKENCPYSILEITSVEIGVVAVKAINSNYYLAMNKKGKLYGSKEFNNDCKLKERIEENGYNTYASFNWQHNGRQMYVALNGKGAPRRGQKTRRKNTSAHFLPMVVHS

[6] = tested on: glycogen synthase kinase-3 (GSK3A per assay name; protocol says GSK3B); experiment: GSK3 binders on small-molecule microarrays, primary screen, biochemical, small-molecule microarray, 635 nm fluorescence, GSK3A (AID 1103); settings: small-molecule microarray binding, fluorescence 635 nm; higher = more signal; also: the record names both GSK3A and GSK3B
[7] = molecular target: Epidermal growth factor receptor (Homo sapiens) (UniProt P00533); experiment: EGFR binders on small-molecule microarrays, primary screen, biochemical, small-molecule microarray, 635 nm fluorescence (AID 1104); settings: EGFR binding, higher = more signal;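 also: score merges 667 nm emission intensity with spot signal to noise over triplicate slides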
Epidermal growth factor receptor (Homo sapiens), sequence (P00533 whole entry, looked up): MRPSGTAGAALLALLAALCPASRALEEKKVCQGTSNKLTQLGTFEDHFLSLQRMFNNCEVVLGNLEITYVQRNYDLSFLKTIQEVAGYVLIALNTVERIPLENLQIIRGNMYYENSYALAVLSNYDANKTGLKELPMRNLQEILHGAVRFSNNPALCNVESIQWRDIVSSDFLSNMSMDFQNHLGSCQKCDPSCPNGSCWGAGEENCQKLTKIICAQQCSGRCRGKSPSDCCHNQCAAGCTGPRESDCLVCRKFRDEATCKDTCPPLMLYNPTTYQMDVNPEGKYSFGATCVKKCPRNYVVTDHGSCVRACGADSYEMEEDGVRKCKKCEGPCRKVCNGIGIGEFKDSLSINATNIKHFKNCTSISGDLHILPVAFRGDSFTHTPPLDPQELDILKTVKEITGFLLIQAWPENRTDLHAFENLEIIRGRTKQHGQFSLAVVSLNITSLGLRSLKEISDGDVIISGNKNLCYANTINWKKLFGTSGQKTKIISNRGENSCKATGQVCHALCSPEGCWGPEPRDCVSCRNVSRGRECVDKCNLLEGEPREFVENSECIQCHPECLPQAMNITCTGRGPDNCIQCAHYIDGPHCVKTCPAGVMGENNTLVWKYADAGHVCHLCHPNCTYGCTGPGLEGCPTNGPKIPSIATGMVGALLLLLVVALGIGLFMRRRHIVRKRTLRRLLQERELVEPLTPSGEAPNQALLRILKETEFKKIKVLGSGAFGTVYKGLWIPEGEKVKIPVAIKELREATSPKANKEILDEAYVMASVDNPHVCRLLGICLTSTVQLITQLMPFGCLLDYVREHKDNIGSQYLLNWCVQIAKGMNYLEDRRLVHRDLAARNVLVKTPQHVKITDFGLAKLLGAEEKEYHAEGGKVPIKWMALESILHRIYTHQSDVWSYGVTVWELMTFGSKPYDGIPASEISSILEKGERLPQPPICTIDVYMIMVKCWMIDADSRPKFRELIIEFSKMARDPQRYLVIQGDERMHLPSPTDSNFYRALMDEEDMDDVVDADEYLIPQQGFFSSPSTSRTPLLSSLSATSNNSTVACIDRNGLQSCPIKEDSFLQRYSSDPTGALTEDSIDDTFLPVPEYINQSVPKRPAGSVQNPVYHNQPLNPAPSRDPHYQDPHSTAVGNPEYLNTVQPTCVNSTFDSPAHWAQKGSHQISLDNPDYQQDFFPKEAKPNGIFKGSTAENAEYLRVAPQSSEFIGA

[8] = molecular target: Follistatin-related protein 3 (Homo sapiens) (UniProt O95633); experiment: FSTL3 binders on small-molecule microarrays, primary screen, biochemical, small-molecule microarray, 635 nm fluorescence (AID 1105); settings: FSTL3 binding, higher = more signal;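 also: score merges emission near 667 nm and signal to noise per printed spot across three slides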
Follistatin-related protein 3 (Homo sapiens), sequence (O95633 whole entry, looked up): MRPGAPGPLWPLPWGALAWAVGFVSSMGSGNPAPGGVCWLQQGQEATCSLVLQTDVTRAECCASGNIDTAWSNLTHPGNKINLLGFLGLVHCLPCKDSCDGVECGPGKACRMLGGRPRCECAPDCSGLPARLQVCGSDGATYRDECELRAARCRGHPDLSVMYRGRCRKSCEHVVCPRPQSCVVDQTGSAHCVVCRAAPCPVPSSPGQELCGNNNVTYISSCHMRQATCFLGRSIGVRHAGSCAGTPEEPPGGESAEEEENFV

[9] = molecular target: Dickkopf-related protein 1 (Homo sapiens) (UniProt O94907); experiment: DKK1 binders on small-molecule microarrays, primary screen, biochemical, small-molecule microarray, 635 nm fluorescence scan (AID 1106); settings: DKK1 binding, higher = more signal;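 also: score merges emission near 667 nm with signal to noise over three replicate slides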
Dickkopf-related protein 1 (Homo sapiens), sequence (O94907 whole entry, looked up): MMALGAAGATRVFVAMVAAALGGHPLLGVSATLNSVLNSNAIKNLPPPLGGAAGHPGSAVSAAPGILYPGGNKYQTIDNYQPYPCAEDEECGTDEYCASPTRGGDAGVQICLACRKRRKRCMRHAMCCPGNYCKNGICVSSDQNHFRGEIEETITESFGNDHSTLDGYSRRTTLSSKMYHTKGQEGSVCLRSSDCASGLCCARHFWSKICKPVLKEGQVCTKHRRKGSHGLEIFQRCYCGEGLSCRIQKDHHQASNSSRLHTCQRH

[10] = tested on: Inhibin beta A chain (activin A); experiment: INHBA (activin A) binders on microarrays, primary screen, biochemical, small-molecule microarray, 635 nm fluorescence scan (AID 1107); settings: small-molecule microarray binding, higher = more signal;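 also: mouse activin A protein probed at 4.33 µg/mL on printed slides; score merges bound-protein fluorescence near 667 nm with spot signal-to-noise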

SMILES | composite z-score [1] | composite z-score [2] | composite z-score [3] | z-score [4] | composite z-score [5] | composite z-score [6] | composite z-score [7] | composite z-score [8] | composite z-score [9] | composite z-score [10]
C=CC[C@H](OC(=O)Nc1ccc(OC)cc1)c1ccc(O)c2ccccc12 | 1.24 | 0.121 | 0.0255 | 3.32 (inactive) | 0.82 | 1.29 | 0.547 | 1.26 | 0.92 | 1.05
C=C(CCCC)C(=O)CC[C@@H](OC(=O)c1cccnc1)c1ccccc1OCCO | 0.996 | -0.0709 | 0.515 | 4.97 (inactive) | 0.341 | -0.164 | -0.183 | 0.296 | -0.265 | 1.16
NC(=O)NCC#Cc1ccc2c(c1)[C@]1(C(=O)N2)[C@H](C(=O)Nc2nc3ccccc3s2)[C@H]2C(=O)O[C@H](c3ccccc3)[C@H](c3ccccc3)N2[C@@H]1c1ccc(O)cc1 | 0.726 | 0.636 | 0.212 | 0.232 (inactive) | 1 | 0.163 | 0.278 | 0.53 | 0.246 | 0.744
CCOC(=O)C1=CC[C@@H](c2ccc([N+](=O)[O-])cc2)N(S(=O)(=O)c2ccc(C)cc2)[C@H]1c1ccccc1 | 0.992 | 0.291 | 0.304 | -0.8 (inactive) | 1.21 | 0.154 | 0.764 | 1.26 | 0.293 | 0.521
C[C@]1(C(=O)O)c2ccccc2C(=O)N(Cc2ccccc2)[C@H]1c1ccc(CO)cc1 | 1.51 | 0.44 | 1.11 | -0.602 (inactive) | -1.97 | -1.83 | -1.63 | -1.38 | -1.64 | 0.463
COC1(C)CN(Cc2ccccc2Br)[C@H](/C=C/c2ccccc2)[C@H](Cc2ccccc2)O1 (stereo not given in full) | -0.525 | -0.383 | -0.0981 | -0.792 (inactive) | -0.258 | -0.629 | -0.383 | -0.478 | -1.04 | -0.19
O=C1O[C@H](c2ccccc2)[C@H](c2ccccc2)N2[C@H]1[C@@H](C(=O)O)[C@]1(C(=O)Nc3ccccc31)[C@H]2c1ccc(O)cc1 | 0.663 | -0.391 | 0.253 | -0.531 (inactive) | 0.619 | -0.219 | -0.552 | -0.532 | -0.836 | -1.37
CCCCN1CC=CC23O[C@@H]4C=CCOC(=O)[C@@H]4[C@H]2C(=O)N(CCCO)[C@@H]3C1=O (stereo not given in full) | 1.24 | -0.159 | 0.48 | -1.32 (inactive) | -0.816 | -1.16 | -0.953 | -1.18 | -1.05 | 0.396
O=C1c2ccccc2[C@@]2(Cc3ccccc3N(C3CC3)C2=O)[C@H](c2ccc(CO)cc2)N1C1CCCCC1 | -1.5 | 0.16 | 0.615 | -0.402 (inactive) | -0.364 | -0.492 | -0.412 | -0.558 | -0.526 | 0.5
CC(C)C(=C=CC[C@@H](O)c1ccccc1OCCO)C[C@@H](O)COCc1ccccc1 | 1.23 | 0.469 | 0.264 | -2.12 (inactive) | 1.35 | -0.0582 | 0.22 | 0.589 | -0.691 | 1.35
NC(=O)NCC#Cc1ccc2c(c1)[C@]1(C(=O)N2)[C@H](C(=O)O)[C@H]2C(=O)O[C@H](c3ccccc3)[C@H](c3ccccc3)N2[C@@H]1c1ccccc1OCCO | 1.37 | 0.689 | 0.677 | -1.14 (inactive) | 0.991 | 0.558 | 0.363 | 1.01 | 0.351 | 1.4
C=C(COC)/C(=C/C[C@@H](OC(=O)c1ccncc1)c1ccc(OCCO)cc1)c1cnc2ccccc2c1 | 0.212 | 0.0923 | -0.0001 | -0.275 (inactive) | 1.46 | 1.3 | 1.35 | 1.58 | 0.99 | 1.95
CN(C)CCCNC(=O)[C@@]1(C)c2ccccc2C(=O)N(Cc2cc(C(F)(F)F)cc(C(F)(F)F)c2)[C@H]1c1ccc(CO)cc1 | 1.01 | 0.202 | 0.0634 | -1.24 (inactive) | -0.753 | -0.477 | -1.9 | -1.14 | -0.992 | -1.34
C=CC[C@@]1(C(=O)N2CCCCC2)N=C(c2ccc(OCCCO)cc2)O[C@@H]1c1ccccc1 | 1.53 | 0.833 | 0.613 | 0.411 (inactive) | 0.497 | 1.29 | 0.0106 | -0.0325 | -0.717 | 0.823
CC(C)(C)N1CC=CC23O[C@@H]4C=CCOC(=O)[C@@H]4[C@H]2C(=O)N(CCCO)[C@@H]3C1=O (stereo not given in full) | 1.43 | -0.451 | 0.726 | -1.28 (inactive) | -1.3 | -1.13 | -1.66 | -1.69 | -1.26 | 0.301
C=CC[C@]1(C(=O)N(C)C)N=C(c2ccc(OCCCO)cc2)O[C@H]1c1ccccc1N=[N+]=[N-] | 0.265 | 0.776 | 1.14 | -0.288 (inactive) | 0.762 | 0.346 | -0.257 | 0.859 | -0.367 | 0.889
CC(C)(C)OC(=O)CC[C@@]1(C(=O)O)N=C(c2ccc(OCCCO)cc2)O[C@@H]1c1ccccc1CN=[N+]=[N-] | 1.16 | 1 | 0.602 | -0.326 (inactive) | 0.0038 | 0.396 | -0.207 | -0.43 | -0.689 | 1.08

SMILES | composite z-score [1] | composite z-score [2] | composite z-score [3] | z-score [4] | composite z-score [5] | composite z-score [6] | composite z-score [7] | composite z-score [8] | composite z-score [9] | composite z-score [10]
C=CCN1C(=O)[C@@]2(O[C@@H](CCn3cc([C@H](O)c4ccccc4)nn3)[C@H]([Si](C)(C)c3ccc(OC)cc3)[C@H]2C)c2ccccc21 | 1.52 | -0.0203 | 0.0047 | -0.56 (inactive) | 0.756 | 0.658 | 0.32 | 1.19 | 0.694 | 0.0239
CC(=O)NCCCC[C@@H]1NC(=O)[C@@H]2C[C@H](C(=O)O)[C@H](c3ccc(O)cc3)N2C1=O | 1.66 | -0.106 | 1.06 | -0.905 (inactive) | -0.947 | -1.18 | -1.7 | -1.98 | -1.46 | -2.08
O=C(CCCCCCC(=O)Nc1ccccc1)N/N=C/c1ccccc1 | 0.45 | -0.176 | -0.311 | -0.519 (inactive) | -0.136 | -0.401 | 0.0504 | -0.41 | 0.328 | 0.18
C=CCOC(=O)[C@H]1[C@@H]2C(=O)O[C@@H](c3ccccc3)[C@@H](c3ccccc3)N2[C@@H](c2ccc(OCCOC(=O)[C@H]3C[C@H]4C(=O)N[C@@H](Cc5ccccc5)C(=O)N4[C@H]3c3ccc(O)cc3)cc2)[C@]12C(=O)Nc1ccc(I)cc12 | 1.34 | -0.188 | -0.485 | 0.354 (inactive) | 1.26 | 0.98 | 0.625 | 1.46 | 1.27 | 0.0385
COC(=O)[C@]1(CCS(=O)(=O)c2ccccc2)N=C(c2ccc(OCCCO)cc2)O[C@@H]1c1ccccc1CN=[N+]=[N-] | 1.24 | 0.366 | 0.763 | 1.08 (inactive) | 0.63 | 1.28 | 0.231 | 0.702 | 0.0636 | 0.681
CC=CC(O)C1C=CC2C(=O)N(C)C(=O)C2N1N1CCCCC1 (stereo not given) | 1.11 | 0.123 | 0.452 | 0.661 (inactive) | 0.888 | 1.23 | 0.519 | 1.26 | 0.22 | 0.898
C#CCNC(=O)[C@H](Cc1ccccc1)NC(=O)[C@@H](N=[N+]=[N-])C(C)C | 0.435 | -0.218 | -0.503 | 0.177 (inactive) | 0.18 | 0.596 | 0.398 | 0.335 | 0.654 | 0.554
COc1cc2c(cc1OC)CN(C(=O)[C@H]1[C@@H]3C(=O)O[C@@H](c4ccccc4)[C@@H](c4ccccc4)N3[C@@H](c3ccc(OCCO)cc3)[C@]13C(=O)Nc1ccc(C#CCCO)cc13)CC2 | 0.903 | -0.269 | 0.33 | -0.296 (inactive) | 1.4 | 1.29 | 0.292 | 1.37 | 0.167 | 0.813
CC=CC(O)C1C=CC2C(=O)N(c3ccccc3)C(=O)C2N1Nc1ccc([N+](=O)[O-])cc1 (stereo not given) | 0.563 | -0.0639 | 0.0737 | 0.43 (inactive) | 0.455 | 0.464 | 0.496 | 0.501 | 0.113 | 0.896
COc1ccc([Si](C)(C)[C@H]2[C@H](CCn3cc(CCO)nn3)O[C@@]3(C(=O)N(Cc4ccc(N5C(=O)c6cccc7cccc5c67)cc4)c4ccccc43)[C@@H]2C)cc1 | 0.96 | -0.145 | -0.564 | -2.8 (inactive) | 0.916 | 0.682 | 0.567 | 1.3 | 0.652 | 0.281
CN(C)CCCN1C(=O)[C@@]2(c3ccc([N+](=O)[O-])cc3)CC(=O)N(CC34CC5CC(CC(C5)C3)C4)[C@@H]2c2ccc(CO)cc21 | 1.68 | 1.83 | 0.543 | 0.626 (inactive) | -0.173 | 0.443 | -0.708 | -0.116 | -0.482 | 0.144
C=CCOC(=O)[C@H]1[C@@H]2C(=O)O[C@@H](c3ccccc3)[C@@H](c3ccccc3)N2[C@@H](c2ccc(OCCOC(=O)[C@H]3C[C@H]4C(=O)N[C@@H](Cc5ccccc5)C(=O)N4[C@H]3c3cccc(OCCO)c3)cc2)[C@]12C(=O)Nc1ccc(I)cc12 | 1.12 | -0.298 | -0.0762 | 0.959 (inactive) | 1.24 | 1.28 | 0.536 | 1.29 | 0.759 | 0.17
Cc1c(NC(=O)/C(C#N)=C/C=C/c2ccccc2[N+](=O)[O-])c(=O)n(-c2ccccc2)n1C | 1.03 | -0.0194 | 0.147 | 4.71 (inactive) | 0.386 | 0.417 | 0.187 | 0.71 | 0.446 | 0.0089
COc1ccc([Si](C)(C)[C@H]2[C@H](CCn3cc([C@H](O)c4ccccc4)nn3)O[C@@]3(C(=O)N(Cc4ccc(N5CCC5=O)cc4)c4ccccc43)[C@@H]2C)cc1 | 0.995 | -0.185 | -0.403 | 0.0121 (inactive) | 0.865 | 0.365 | 0.631 | 0.855 | 0.527 | 0.862
O=C1C[C@@](C(=O)NCC(F)(F)F)(c2ccc([N+](=O)[O-])cc2)[C@@H](c2ccc(CO)cc2)N1C1CCCCC1 | 1.65 | 0.74 | 0.843 | -0.684 (inactive) | 0.86 | 1.31 | 0.308 | 1.03 | 0.172 | 0.563
CC1CC/C=C\[C@H]2OC34C=CCN(CCN5CCOCC5)C(=O)[C@H]3N(CCO)C(=O)[C@@H]4C2C(=O)O1 (stereo not given in full) | -0.778 | -0.31 | 0.293 | -0.81 (inactive) | -0.992 | -0.831 | -0.707 | -0.781 | -0.137 | 0.761
